Structures are written as SMILES. The whole screen tested about 410,000 compounds, of which about 3,100 (0.76%) were called active. The list comes from a sample in which actives are over-represented; it also holds similar structures and randomly drawn compounds. Values without a mark were called inactive. Calls come from the whole dose curve; as a rule, active = well fitted cell-killing curve with a large enough effect; inactive = no such curve, though single readings can be large or run the other way.
Potency is the fitted concentration of half-maximal effect.

The nature of this assay: qHTS for Inhibitors of TGF-b: Cytotox Counterscreen. Particulars: HepG2 CAGA-GFP viability, ATP luminescence, 18 h; series mostly up to 46.1 µM; activity change, negative = cytotoxicity: at the top concentration. In a few lines:
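CellTiter-Glo luminescence gave cytotoxicity after 18 hours at 37 degrees C. The cells were HepG2 CAGA-GFP in 1% FBS DMEM, stimulated with 500 pg/mL TGF-beta after compound addition. %Activity was normalised to no-cell wells (complete cell-killing) and DMSO (no toxicity), and curves were fitted and classified.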
For orientation: Quantitative high-throughput screening tests each substance at several concentrations.
Regarding `COc1ccc(C(CCN2CCOCC2)c2c(OC)cc(OC)c3c2OC(=O)CC3c2ccc(OC)cc2)cc1` (stereo not drawn), the “activity change, negative = cytotoxicity” value was -48.7%. Same read-out and setting: to `CCOc1ccccc1NC(=O)CCn1cnnn1` belongs 0.0324%; to `Cc1ccc(C)c(CNC(=O)c2cc3ccccn3n2)c1`, -13.7%; to `Cc1onc(C(=O)Nc2ccc3c(c2)OCO3)c1[N+](=O)[O-]`, -0.941%. Still for that read-out and setting: the result for `Cc1oc(-c2ccccc2F)nc1CN1CCC(C(=O)NCCc2ccc(Cl)cc2)CC1` reads -42.5%. As for `COc1ccc(CN2CCCC(CNC(=O)c3ccc(F)cc3)C2)cc1OC` (stereo not drawn), the “activity change, negative = cytotoxicity” value is -8.02%. With `CC(C)(C)c1ccc(C(=O)C[n+]2cccc3cc(Cl)ccc32)cc1`, the “activity change, negative = cytotoxicity” value was -92%. Still for that read-out and setting: the result for `O=C(/C=C/c1cn(CC(O)CN2CCc3ccccc32)c2ccccc12)c1ccc(Br)cc1` (stereo not drawn) reads -36.7%; that for `OC(Cc1ccc2ccccc2n1)c1ccc(Cl)c(Cl)c1` (stereo not drawn), -20.4%.

Regarding `O=C(Nc1ccc2c(c1)OCCO2)C(C1CC1)N1CCC(Cc2ccccc2)CC1` (stereo not drawn), the Potency is 15.8 µM (active). Take `Cc1ccccc1-c1nc2cc(NC(=O)c3cccc(OCCC(C)C)c3)ccc2o1`: the “activity change, negative = cytotoxicity” value is 2.29%. Take `COc1ccc(C2=Nn3c(nnc3-c3ccccc3OC)SC2)cc1OC1CCCC1`: the Potency is 17.8 µM (active).

As to `CC(=O)c1ccc[n+](C(C)CCC(C)[n+]2cccc(C(C)=O)c2)c1` (stereo not drawn), the “activity change, negative = cytotoxicity” value was 18.6%. Consider `CCC(C)CN1CCC(CO)(Cc2ccccc2Cl)CC1` (stereo not drawn), for which the “activity change, negative = cytotoxicity” value was -26.6%. On the same count and under the same terms, to `COc1ccc(-c2ccc(OC)c(C3C4C=CCC(C)C4C(=O)N3Cc3ccccc3)c2)cc1C` (stereo not drawn) belongs 9.55%. With `O=C(NC1=CC(=O)c2ccccc2C1=O)c1ccccc1`, the Potency is 15.8 µM (active).

Regarding `COc1ccccc1N1CCN(c2ccc(=O)n(CC(=O)NCc3ccc(OC(C)C)cc3)n2)CC1`, the “activity change, negative = cytotoxicity” value is -22.2%. For `COc1ccc(CN(C(=O)CSc2nnc(-c3ccc(OC)c(OC)c3)o2)c2ccc(F)cc2)cc1`, the “activity change, negative = cytotoxicity” value was -10%.

With `O=C1Nc2cc(C(=O)N3CCC(N4CCCCC4)CC3)ccc2S/C1=C\c1ccccc1`, the “activity change, negative = cytotoxicity” value is -82.5%. Still for that read-out and setting: the result for `Cc1ccc(-c2cnc(C3CC3)o2)cc1S(=O)(=O)Nc1cccc(C)c1C` reads 1.81%.

`CCOc1ccc(N(Cc2ccccc2)C(=O)c2nc(SCC)ncc2Cl)cc1`: the “activity change, negative = cytotoxicity” value is -60.2%.

For the molecule `CCOC(=O)c1c(C)[nH]c(C)c1S(=O)(=O)N(C)CC(=O)N1CCN(c2ccccc2)CC1`, the “activity change, negative = cytotoxicity” value is -12.6%. Same read-out and setting: the result for `Cn1cc(C(=O)c2ccc(Cl)cc2Cl)cc1C(=O)NN` reads -0.199%.

With `CCOC(=O)/C(=C\c1ccc([N+](=O)[O-])cc1)C(=O)c1cc(C(C)=O)c(Nc2ccccc2)s1`, the Potency is 5.01 µM (active). In the case of `COc1ccccc1-c1nnc(SCC(N)=O)o1`, the “activity change, negative = cytotoxicity” value is -3.91%. Same read-out and setting: the result for `Cc1[nH]n(-c2ccccc2)c(=O)c1CCOC(=O)c1ccc(C(F)(F)F)cc1` reads -28.2%. Consider `CCc1nc2ccc(C(=O)Nc3cccc(OC)c3)cn2c1N(CCC(C)C)CCN(C)C`, for which the Potency was 11.2 µM (active). On to `COc1ccccc1-c1noc(-c2ccc(NCc3ccccc3)c([N+](=O)[O-])c2)n1`, for which the “activity change, negative = cytotoxicity” value was 3.13%.

Regarding `O=C(COc1ccc(-c2ccccc2)cc1)NN=C1CCCC1`, the “activity change, negative = cytotoxicity” value is -16.8%. Same read-out and setting: to `N#Cc1cc2[nH]c(=O)c(=O)[nH]c2cc1[N+](=O)[O-]` belongs -56.5%.

With `O=C(Nc1ccc([N+](=O)[O-])cc1)c1cnn2c1NC(=C1CC1)C=C2C(F)F`, the “activity change, negative = cytotoxicity” value was -31.1%. Take `Cc1ccc(CCNC(=O)c2ccc(CS(=O)(=O)Cc3cccc(C)c3)o2)cc1`: the “activity change, negative = cytotoxicity” value was -21%. On the same count and under the same terms, the result for `COc1ccc(CNC(=O)c2ccc3c(O)c(S(=O)(=O)c4ccccc4)c(=O)[nH]c3c2)cc1` reads -34.6%.

With `CCOc1cc(C2c3c(-c4ccc(Br)cc4)n[nH]c3C(=O)N2c2ccc(Cl)cc2)ccc1O` (stereo not drawn), the Potency was 10 µM (active).

As to `CCCN1CCC(=O)N(C(CSc2ccc(OC)cc2)Cc2ccccc2)CC1` (stereo not drawn), the “activity change, negative = cytotoxicity” value is -31.2%. Consider `Cc1cccc2c1N(CCOc1ccccc1)C(=O)C2=O`, for which the “activity change, negative = cytotoxicity” value is 23.1%. Still for that read-out and setting: to `O=C(NC1(C(F)(F)F)N=C(c2ccccc2)N(C2CCCCC2)C1=O)c1ccccc1F` (stereo not drawn) belongs -0.647%; to `COc1ccc(-c2cn3nc(N4CCC(C(=O)Nc5cccc(C)c5C)CC4)sc3n2)cc1`, -1.02%. On the same count and under the same terms, to `CNS(=O)(=O)c1ccc(NC(=O)Nc2ccc3c(c2)OCO3)cc1` belongs -3.31%. With `Cc1ccc(C(=O)N2CCc3cc(CNC(=O)c4ccc(Br)cc4)ccc32)cc1`, the “activity change, negative = cytotoxicity” value was -18%. The same measure, in the same setting: the result for `Cc1cc(C)cc(OC(C)C(=O)Nc2nc3c(s2)CCCC3)c1` (stereo not drawn) reads -21.1%; that for `COc1ccc(Nc2ncc(C(=O)Nc3cc(C)ccc3OC)c3ccccc23)cc1`, 2.26%.

Consider `COc1cc(SC#N)ccc1N=Cc1c(C)[nH]n(-c2ccc(C)cc2)c1=O`, for which the Potency was 12.6 µM (active). With `OC(CN=c1sc2ccccc2n1CC(O)COc1ccccc1)COc1ccccc1` (stereo not drawn), the Potency is 14.1 µM (active). Regarding `Cc1nnnn1/C(=C\c1ccccc1)C(=O)OCC(=O)N1CC2(C)CC1CC(C)(C)C2` (stereo not drawn), the Potency was 7.94 µM (active). In the case of `CC(C)C(=O)NC(NC(=S)NC1CCS(=O)(=O)C1)C(Cl)(Cl)Cl` (stereo not drawn), the “activity change, negative = cytotoxicity” value is 6.42%.

As for `CCOc1ccc(C(O)Cn2c(=N)n(CCN3CCCCC3)c3ccccc32)cc1` (stereo not drawn), the “activity change, negative = cytotoxicity” value was -61.2%.

On to `c1ccc2c(CCN3CCNC[C@H]3Cc3cccc4ccccc34)cccc2c1`, for which the Potency was 12.6 µM (active).

Source of the values: PubChem BioAssay AID588856 (National Center for Advancing Translational Sciences (NCATS), 2011).
